From PubChem BioAssay (Tox21)
Where a structure was tested more than once in an assay, its records may differ in their call. Calls of active or inactive are those of the source. Unless noted, calls follow the shape of the dose curve; as a rule, active = well fitted curve in the direction sought with a large enough effect in the repeat runs; inconclusive = weak or mixed curves; inactive = no such curve, though single readings can be large; an effect the other way counts as inactive or inconclusive.

Key:
[1] = qHTS assay to identify small molecule antagonists of the thyroid receptor (TR) signaling pathway (AID 743065); also: nearly all actives have a fitted effect of over 55% in size; also: potency is read from the fitted curve at half-maximal effect
In short: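 GH3.TRE-Luc rat pituitary cells carrying two TR response elements driving luciferase were plated for 4 h, given compound plus 1 nM T3 (final), and incubated 23.5 h at 37 C. ONE-Glo luminescence measured reporter inhibition; CellTiter-Fluor fluorescence tracked cytotoxicity.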

[2] = tested on: thyroid hormone receptor (rat, GH3 cells); assay: qHTS assay to identify small molecule agonists of the thyroid receptor (TR) signaling pathway (AID 743066; calls by dose curve)
[3] = target: Estrogen receptor (Homo sapiens) (UniProt P03372); assay: qHTS assay to identify small molecule antagonists of the estrogen receptor alpha (ER-alpha) signaling pathway (AID 743069; active = well fitted curve in the direction sought with a large enough effect in the signal ratio in the repeat runs, not every such curve was filed as active; inconclusive = weak or mixed curves, or effect the other way; inactive = no such curve, though single readings can be large or run the other way; the % refers to the signal ratio)
In short: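 Screening used a UAS-driven beta-lactamase reporter integrated into HEK293 cells expressing ER-alpha, stimulated with 17beta-estradiol alongside test compounds over 18 hr at 37C; signal came from LiveBLAzer B/G FRET fluorescence.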

[4] = qHTS assay to identify small molecule antagonists of the estrogen receptor alpha (ER-alpha) signaling pathway - cell viability counter screen (AID 743074; calls by dose curve; also: nearly all actives have a fitted effect of over 45% in size)
[5] = target: Estrogen receptor (Homo sapiens) (UniProt P03372); assay: qHTS assay to identify small molecule agonists of the estrogen receptor alpha (ER-alpha) signaling pathway (AID 743075; calls by dose curve; also: potency is read from the fitted curve at half-maximal effect)
[6] = target: Estrogen receptor (Homo sapiens) (UniProt P03372); assay: qHTS assay to identify small molecule agonists of the estrogen receptor alpha (ER-alpha) signaling pathway using the BG1 cell line (AID 743079); also: nearly all actives have a fitted effect of over 20% in size; also: potency is read from the fitted curve at half-maximal effect
[7] = qHTS assay to identify small molecule antagonists of the estrogen receptor alpha (ER-alpha) signaling pathway using the BG1 cell line (AID 743080; calls by dose curve;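 also: BG1 cells stimulated with 17beta-estradiol alongside compound; series mostly up to about 70 µM; nearly all actives have a fitted effect of over 25% in size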)
In short: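 BG1-Luc-4E2 cells (endogenous full-length ER-alpha, 4xERE luciferase) hormone-starved 5 days in charcoal-stripped FBS, plated 4,000/well for 24 h, then compound plus 17beta-estradiol for 21.5 h at 37 C; ONE-Glo luminescence read.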

[8] = qHTS assay to identify small molecule antagonists of the estrogen receptor alpha (ER-alpha) signaling pathway using the BG1 cell line - cell viability counter screen (AID 743081);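 also: compound given together with 17beta-estradiol as the ER stimulus; series mostly up to about 70 µM; nearly all actives have a fitted effect of over 45% in size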
Aromatase (Homo sapiens) = Aromatase (Homo sapiens) (UniProt P11511); assay: qHTS assay to identify aromatase inhibitors (AID 743083); also: series mostly up to about 70 µM; nearly all actives have a fitted effect of over 55% in size
[9] = qHTS assay to identify small molecule antagonists of the thyroid receptor (TR) signaling pathway - cell viability counter screen (AID 743064); also: nearly all actives have a fitted effect of over 50% in size
In short: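 In rat pituitary GH3.TRE-Luc reporter cells co-exposed to compound and 1 nM T3 for 23.5 h, cytotoxicity was assessed with CellTiter-Fluor in the same wells, read by fluorescence.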

Measured: Potency

Sequence of Estrogen receptor (Homo sapiens) (P03372 whole entry, looked up): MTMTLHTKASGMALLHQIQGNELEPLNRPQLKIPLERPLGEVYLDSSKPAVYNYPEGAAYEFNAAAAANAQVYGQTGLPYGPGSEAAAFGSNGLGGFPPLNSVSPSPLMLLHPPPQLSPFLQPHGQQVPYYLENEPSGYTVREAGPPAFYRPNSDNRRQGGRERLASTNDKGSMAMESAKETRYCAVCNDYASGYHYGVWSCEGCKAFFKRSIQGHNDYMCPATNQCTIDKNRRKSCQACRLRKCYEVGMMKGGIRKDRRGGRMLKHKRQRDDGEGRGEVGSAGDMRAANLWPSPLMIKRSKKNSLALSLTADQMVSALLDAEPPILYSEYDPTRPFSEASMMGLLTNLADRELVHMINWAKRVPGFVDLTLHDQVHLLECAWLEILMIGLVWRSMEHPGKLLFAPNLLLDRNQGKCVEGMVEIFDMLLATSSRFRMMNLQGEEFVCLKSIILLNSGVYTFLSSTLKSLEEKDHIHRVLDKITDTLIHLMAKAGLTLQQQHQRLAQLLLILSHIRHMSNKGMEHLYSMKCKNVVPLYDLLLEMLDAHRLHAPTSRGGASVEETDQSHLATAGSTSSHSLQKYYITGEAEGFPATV
Sequence of Aromatase (Homo sapiens) (P11511 whole entry, looked up): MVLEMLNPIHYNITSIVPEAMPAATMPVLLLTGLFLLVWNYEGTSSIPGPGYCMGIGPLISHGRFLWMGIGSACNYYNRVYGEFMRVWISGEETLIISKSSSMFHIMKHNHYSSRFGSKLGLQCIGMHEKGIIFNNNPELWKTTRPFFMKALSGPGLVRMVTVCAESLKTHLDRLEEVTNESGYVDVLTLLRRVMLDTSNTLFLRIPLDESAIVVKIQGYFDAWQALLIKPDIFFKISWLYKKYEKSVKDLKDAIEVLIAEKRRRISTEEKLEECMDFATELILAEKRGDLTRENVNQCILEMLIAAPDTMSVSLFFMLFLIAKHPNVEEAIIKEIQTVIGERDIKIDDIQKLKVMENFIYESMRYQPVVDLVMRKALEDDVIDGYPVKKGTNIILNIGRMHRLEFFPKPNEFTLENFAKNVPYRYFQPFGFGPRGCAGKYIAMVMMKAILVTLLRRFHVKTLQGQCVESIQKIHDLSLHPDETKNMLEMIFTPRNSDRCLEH

O=C1CCCCCO1
not listed: [9]
inactive: all other assays above

CC(C)c1ccc2c(C(C)C)cc(C(C)C)c(S(=O)(=O)O)c2c1
active: [1] 63.2 µM
not listed: [9]
inactive: all other assays above

CC(=O)/C(C)=C/C1C(C)=CCCC1(C)C (stereo not given)
not listed: [1] | [2]
inactive: all other assays above

CC(C(=O)O)c1ccc(-c2ccccc2)c(F)c1 (stereo not given)
4.52 µM (active) and inactive: [6]
not listed: [9]
inactive: all other assays above

CC(C)(C)C(=O)OCOP(=O)(COCCn1cnc2c(N)ncnc21)OCOC(=O)C(C)(C)C
inactive: [9] | [2] | [4] | [8] | Aromatase (Homo sapiens)

Cc1ccc(C(C)c2ccc(C)c(C)c2)cc1C
not listed: [1]
inactive: all other assays above

Cl/C(=C\n1cncn1)c1ccc(Cl)cc1Cl
inactive: [9] | [2] | [4] | [8]

CC1(C)CCC(C)(C)c2cc(NC(=O)c3ccc(C(=O)O)cc3)ccc21
inactive: [2] | [4] | [8]
active: [1] 21.1 µM

CC(=O)OC/C=C/c1ccccc1
inactive: [1] | [2] | [4] | [8] | Aromatase (Homo sapiens)

C1CCC2OC2C1 (stereo not given)
not listed: [6] | [9]
inactive: all other assays above

c1ccc(OCc2ccc(CCCN3CCOCC3)cc2)cc1
active: [1] 21.1 µM
not listed: [7] | [9]
inactive: all other assays above

CC(C)(C)c1cc(CCC(=O)OCC(COC(=O)CCc2cc(C(C)(C)C)c(O)c(C(C)(C)C)c2)(COC(=O)CCc2cc(C(C)(C)C)c(O)c(C(C)(C)C)c2)COC(=O)CCc2cc(C(C)(C)C)c(O)c(C(C)(C)C)c2)cc(C(C)(C)C)c1O
active: [5] 0.0074 µM [inconclusive] | [6] 4.11 µM
not listed: [9]
inactive: all other assays above

COC(Cc1ccccc1)OC
not listed: [3] | [6] | [9]
inactive: all other assays above

O=C(CC(=O)c1ccccc1)c1ccccc1
inactive: [1] | [2] | [4] | [8] | Aromatase (Homo sapiens)

CCCCCC/C=C/C=O
inactive: [1] | [2] | [4] | [8] | Aromatase (Homo sapiens)

Oc1ccc(O)c2c(O)cccc12
not listed: [9]
inactive: all other assays above

Cn1c(=O)c2c(ncn2CC(O)CO)n(C)c1=O (stereo not given)
not listed: [9]
inactive: all other assays above

CCC(C)N(C)C(=O)c1cc2ccccc2c(-c2ccccc2Cl)n1 (stereo not given)
active: [1] 35.2 µM
not listed: [3] | Aromatase (Homo sapiens) | [9]
inactive: all other assays above

CCCC(=O)OCC
not listed: [9]
inactive: all other assays above

CC(=O)c1ccc2c(c1)[C@H](NC(=O)c1ccc(F)cc1)[C@@H](O)C(C)(C)O2
inactive: [1] | [2] | [4] | [8] | Aromatase (Homo sapiens)

CC1CCc2cc(F)cc3c(=O)c(C(=O)O)cn1c23 (stereo not given)
inactive: [1] | [2] | [4] | [8]

COC(=O)C(C)=O
not listed: [9]
inactive: all other assays above

CC(=O)N(O)CCCCCNC(=O)CCC(=O)N(O)CCCCCNC(=O)CCC(=O)N(O)CCCCCN
not listed: [9]
inactive: all other assays above

CC(=O)OCCc1ccccc1
not listed: [9]
inactive: all other assays above

CC(C)CCCCCCOC(=O)c1ccc(C(=O)OCCCCCCC(C)C)c(C(=O)OCCCCCCC(C)C)c1
inactive: [1] | [2] | [4] | [8] | Aromatase (Homo sapiens)

CC(=O)[C@@]1(O)CC[C@H]2[C@@H]3C[C@H](C)C4=CC(=O)CC[C@]4(C)[C@H]3CC[C@@]21C
active: [1] 11.9 µM
inactive: [2] | [4] | [5] | [8] | Aromatase (Homo sapiens)
